Molecules are shown by their SMILES. This is part of a sample that, as a whole, favours compounds with a hit. Of some 83,000 tested, about 20% had one in any assay.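 Testing used 96-well plates and a 48-hour single-concentration exposure. Example: -40 means 40% of the starting cells died.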 Unmarked numbers belong to inactive results. Calls of active or inactive are those of the source. Rule for the calls: active = growth percent below 10; inactive = the rest.

Data on 26 compounds can be found in PubChem BioAssay (NCI).

Holding throughout (assay): NCI-60 one-dose screen, 48 h (100 = growth as untreated, 0 = no growth, -100 = all killed)
What all share (conditions): 10 µM unless noted

Assay [1] has as its system SR leukemia.
Assay [2] relates to RPMI-8226 leukemia.
In assay [3] the test system is OVCAR-8 ovarian.
Assay [4] has as its system OVCAR-5 ovarian.
Assay [5] concerns OVCAR-4 ovarian.
Assay [6] has as its system SK-OV-3 ovarian.
The test system of assay [7] is IGROV1 ovarian.
The test system of assay [8] is OVCAR-3 ovarian.
For assay [9], the system named is NCI/ADR-RES ovarian.
Assay [10] deals with HS 578T breast.

With `COc1ccc(-c2nc(SCC(C)C)nc(N/N=C(/C)c3ccc(OC)c(OC)c3)c2C#N)cc1`, the growth in assay [1] is 70.9%; in assay [2], 71.3%; in assay [3], 93.4%; in assay [4] it was 81.7%; in assay [5], 86.3%; in assay [6] it was 93.3%. In addition, the growth in assay [7] is 78.8%; in assay [8], 79.7%; in assay [9], 90.2%.

As for `CCC(C)N(CCNc1cc(OC)cc2cccnc12)CCC(C)C` (stereo not given), the growth was 51.8% in assay [1]; 94.1% in assay [2]; 86.6% in assay [3]; 102% in [4]; 26% in assay [5]; 68.3% in assay [6]. The growth in assay [7] is 66.4%; in assay [8] it was 64%; in assay [9], 85.5%.

For the compound `Cc1ccc(C(=O)Nc2ccccc2C(=O)N/N=C(\c2ccccc2)c2ccccn2)cc1`, the growth was 16.8% in assay [1]; 16% in [2]; 19.5% in [3]; 43.3% in [4]; 9.94% (active) in assay [5]; 8.33% (active) in assay [6]. For the same compound, the growth was 24% in assay [7], 22.5% in assay [8], 68.3% in assay [10] and 13.3% in [9].

In the case of `COc1cc(NCCCN(CC(C)C)C2CCCC2)c2ncccc2c1`, the growth in assay [1] is 16.8%; in assay [2], 35.5%; in assay [3], 59.2%; in [4], 96.3%; in assay [5] it was 22.5%; in [6], 84.6%. Also, the growth was 50.6% in assay [7], 52.6% in assay [8] and 71.8% in [9].

Regarding `O=C1c2ccccc2-c2c1c1c(NCCCO)nc3ccccc3c1n2Cc1ccccc1`, the growth in assay [1] was 5.22% (active); in assay [2] it was 46.2%; in assay [3] it was 25.9%; in assay [4], 45.6%; in assay [5], 10.7%; in assay [6] it was 23.8%. The values for the growth in assay [7], in assay [8] and in assay [9] were 15.7%, 14.4% and 3.37% (active), respectively.

Regarding `Cc1nccc2c3ccc(OCc4cn(-c5ccc(Cl)cc5)nn4)cc3n(CCCc3ccccc3)c12`, the growth was -34.1% (active) in assay [1]; 7.63% (active) in assay [2]; -33.2% (active) in assay [3]; 43.4% in assay [4]; -51.1% (active) in [5]; 53.2% in [6]. The growth in assay [7] is 34%; in assay [8], 26.6%; in assay [10] it was -35.7% (active); in [9], -44.1% (active).

As to `Fc1ccc(C2CC(c3cccc(Nc4ccncc4)c3)=NN2c2ccc(Cl)cc2)cc1` (stereo not given), the growth was 4.4% (active) in assay [1]; 28% in assay [2]; 22.6% in assay [3]; 88.8% in assay [4]; 60.7% in assay [5]; 80.9% in assay [6]. Also, the growth is 44.3% in assay [7], 67.8% in [8] and 66.8% in assay [9].

Turning to `Cn1c(COC(=O)N2CCCCC2)nc2c(N3CCOCC3)nc(-c3ccccc3)nc21`, the growth in [1] is 0.966% (active); in assay [2], -29.5% (active); in assay [3] it was -6.61% (active); in assay [4] it was -79.8% (active); in assay [5] it was -78.4% (active); in assay [6], 60.2%. The growth was -80.6% (active) in assay [7], -85.3% (active) in assay [8] and -8.64% (active) in assay [9].

For the compound `COc1cc2nc(-c3ccc(C(F)(F)F)cc3)cc(OCCCN3CCCCC3)c2cc1OC`, the growth is 8.2% (active) in [1]; 24.8% in assay [2]; 52.4% in assay [3]; 57.7% in [4]; 54.7% in assay [5]; 77.8% in assay [6]. Also, the growth in assay [7] is 31.8%; in assay [8] it was 60.1%; in [9], 49.7%.

Turning to `CC1=CC[C@@H]2CC[C@]3(C)[C@H](CC[C@@H]4[C@@]5(C)CCCNC(C)(C)[C@@H]5CC[C@]43C)[C@H]2[C@@H]1C`, the growth is 5.05% (active) in [1]; -32.8% (active) in assay [2]; -87.3% (active) in [3]; 41.1% in assay [4]; -41% (active) in assay [5]; 103% in [6]. In addition, the growth was 40.5% in assay [7], -28.9% (active) in assay [8] and -45.1% (active) in [9].

In the case of `COC(=O)Nc1nc2ccc(C(=O)c3cccc(I)c3)cc2[nH]1`, the growth in assay [1] was -3.68% (active); in assay [2], 7.16% (active); in assay [3], 6.51% (active); in assay [4] it was 28.6%; in [5], 28.3%; in assay [6], 30.3%. The growth is 14.9% in assay [7] and 13.6% in assay [10].

Take `CCOc1cc(CNc2ccc(N3CCOCC3)c(C(=O)O)c2)ccc1OC`: the growth was 94.2% in assay [1]; 100% in assay [2]; 95.2% in assay [3]; 102% in assay [4]; 102% in assay [5]; 120% in assay [6]. Further, the growth in [7] was 103%; in assay [10], 95.6%; in [9], 102%.

As to `CN1C(=O)N(C)[C@H]2NC(NN)=N[C@H]21`, the growth is 100% in assay [1]; 118% in assay [2]; 103% in [3]; 98.8% in [4]; 103% in [5]; 121% in assay [6]. In addition, the growth in [8] was 109%; in assay [10] it was 95.2%; in [9], 105%.

Turning to `CN1CCN(CCCNc2nccc(-c3c(-c4ccc(F)c(O)c4)nc4sccn34)n2)S1(=O)=O`, the growth in assay [1] is 58.1%; in assay [2], 87.4%; in [3], 96.1%; in assay [4], 131%; in assay [5] it was 133%; in assay [6] it was 91.8%. In addition, the growth in assay [7] is 98.5%; in [10] it was 97.2%; in assay [9], 99.5%.

`O=C(Nc1ccc2cc3ccc(NC(=O)NC4CCCCC4)cc3nc2c1)NC1CCCCC1`: the growth is -0.865% (active) in assay [1]; 85.6% in assay [2]; 93.4% in [3]; 103% in assay [4]; 92.8% in [5]; 95.4% in [6]. The growth was 99.9% in assay [7], 36.4% in assay [10] and 106% in assay [9].

In the case of `COc1ccc(Nn2c(SCC(=O)Nc3nc(-c4ccc(Cl)cc4)cs3)nc(C)c2C)cc1`, the growth in assay [1] is 40.3%; in assay [2], 35.7%; in assay [3], 43.9%; in [4], 111%; in [5], 37%; in assay [6], 77.8%. The growth in assay [7] was 70.9%; in [10], 86.1%; in assay [9] it was 23.1%.

On to `Cc1cccc(Oc2ccc(Nc3ncnc4ccc(NC(=O)CNCCO)cc34)cc2Cl)c1`, for which the growth in assay [1] was 5.67% (active); in assay [2], 71.7%; in [3], 66.7%; in assay [4], 78.8%; in [5], 67.7%; in assay [6] it was 10.8%. In addition, the figures for the growth in [8], in assay [10] and in assay [9] were 49.7%, 83.5% and 76.1%, respectively.

As to `CCNC(=O)c1[nH]cc(-c2ccc(OC)cc2)c1-c1cc(OC)cc(OC)c1`, the growth in assay [1] was 92.6%; in assay [2], 87.7%; in [3], 93.4%; in assay [4], 99.6%; in assay [5], 81.4%; in [6], 145%. The growth is 80.3% in assay [7], 87.1% in [10] and 86.9% in assay [9].

`C=C(C)[C@@H]1CC[C@]2(C(=O)N3CCN(C)CC3)CC[C@]3(C)[C@H](CC[C@@H]4[C@@]5(C)CCC(=O)C(C)(C)[C@@H]5CC[C@]43C)[C@@H]12`: the growth is -12.1% (active) in assay [1]; 78.1% in assay [2]; 87.1% in [3]; 92.5% in [4]; 83.5% in assay [5]; 104% in assay [6]. Further, the growth was 74% in [8], 95.3% in [10] and 74.6% in assay [9].

In the case of `COc1ccc(-c2nc(SC)nc(N3CCOCC3)c2C#N)cc1`, the growth was 78.9% in assay [1]; 91.2% in [2]; 98.1% in [3]; 99.7% in assay [4]; 100% in assay [5]; 89.4% in assay [6]. Besides, the growth was 85% in [7], 98.4% in assay [10] and 94% in [9].

With `CC(=O)c1cc2c(N)c(C(=O)Nc3cncc4ccccc34)sc2nc1C`, the growth in [1] was 77.5%; in assay [2] it was 94.9%; in [3], 104%; in assay [4], 104%; in assay [5] it was 113%; in assay [6], 93.6%. For the same compound, the growth in assay [7] was 104%; in assay [10], 95.3%; in assay [9] it was 104%.

For `O=c1[nH]nc(-c2ccc(Cl)cc2)cc1Cc1cccc([N+](=O)[O-])c1`, the growth in assay [1] was -44.9% (active); in [2], 51.6%; in assay [3], 101%; in [4] it was 107%; in [5] it was 80%; in [6] it was 88.8%. Also, the figures for the growth in assay [8], in assay [10] and in assay [9] were 101%, 49.1% and 101%, respectively.

Turning to `CCn1ccnc1C(=O)/C=C/c1ccc(CC(=O)Nc2ccc(F)cc2)cc1`, the growth was 14.8% in assay [1]; 2.37% (active) in assay [2]; -2.13% (active) in assay [3]; 44.5% in [4]; 35.4% in assay [5]; 86.6% in assay [6]. The growth in assay [7] is 32.3%; in assay [8], -4.68% (active); in [9], 4.48% (active).

Regarding `COc1cc(/C=C/C(=O)c2ccc(Nc3ncnc4ccccc34)cc2)cc(OC)c1`, the growth in assay [1] was 0.253% (active); in assay [2], 2.26% (active); in assay [3], 57.5%; in assay [4], 101%; in assay [5], 79.8%; in assay [6], 128%. Moreover, the growth was 36.4% in assay [8], 82.4% in [10] and 73.6% in [9].

Turning to `Cc1ccc(-c2csc(/N=C3\C(=O)Nc4ccccc43)n2)cc1`, the growth in assay [1] is -30.2% (active); in assay [2], -20.2% (active); in assay [3], 16.3%; in [4], 60.8%; in assay [5], 36%; in [6] it was 32.4%. In addition, the values for the growth in [7], in assay [10] and in assay [9] were 25.3%, 31.2% and 81%, respectively.

As for `C=CCn1c(SCC(=O)Nc2ccc(C(=O)/C=C/c3cc(OC)c(OC)c(OC)c3)cc2)nnc1-c1cc(-c2ccc(S(C)(=O)=O)cc2)nc2ccccc12`, the growth in assay [1] is 13.9%; in assay [2], -5.82% (active); in [3], 68.6%; in [4], 112%; in assay [5] it was 94.5%; in assay [6], 127%. For the same compound, the results for the growth in [7], in assay [10] and in assay [9] were 72.8%, 95.3% and 91.3%, respectively.
